# Only some compounds are listed: those with a hit (about 5.6% of all), similar ones and a draw of the others.
# M18AAP inhibitor: PfM18AAP enzyme inhibition | recombinant PfM18AAP, H-Glu-NHMec fluorogenic cleavage | inhibition, % at 7.35 µM | hit rate 1.2% among 290,000;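 active = inhibition above the campaign mean inhibition over all tested compounds plus 3 SD, cut at about 28% in these data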;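 also: 0% = plate median of test compound wells and 100% = 2 mM ZnCl2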
# ALR inh: blocks human ALR sulfhydryl oxidase activity; purified ALR, DTT oxidation, H2O2 HRP-luminol luminescence; hit rate 3.8% among 290,000; inhibition, % (no concentration beside the values); P55789;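 active = mean replicate inhibition above about 79%, with every replicate also reaching it, limit read from the data; inconclusive = only one of the two criteria met; inactive = mean below limit and not every replicate reaching it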
# Target sequence (P55789 whole entry, looked up): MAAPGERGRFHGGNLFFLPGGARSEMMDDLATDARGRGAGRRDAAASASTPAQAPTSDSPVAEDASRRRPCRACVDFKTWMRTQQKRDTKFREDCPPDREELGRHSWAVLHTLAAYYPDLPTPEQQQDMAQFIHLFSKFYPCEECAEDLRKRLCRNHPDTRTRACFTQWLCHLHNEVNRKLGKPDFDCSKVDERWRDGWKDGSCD
# PHOSPHO1 inh: blocks human PHOSPHO1 phosphatase activity | Q8TCT1 | recombinant PHOSPHO1, absorbance phosphatase assay | inhibition, % at 13.3 µM | hit rate 1.1% among 290,000 | AID 1565; in the data active = inhibition above about 60%
# Target sequence (Q8TCT1 whole entry, looked up): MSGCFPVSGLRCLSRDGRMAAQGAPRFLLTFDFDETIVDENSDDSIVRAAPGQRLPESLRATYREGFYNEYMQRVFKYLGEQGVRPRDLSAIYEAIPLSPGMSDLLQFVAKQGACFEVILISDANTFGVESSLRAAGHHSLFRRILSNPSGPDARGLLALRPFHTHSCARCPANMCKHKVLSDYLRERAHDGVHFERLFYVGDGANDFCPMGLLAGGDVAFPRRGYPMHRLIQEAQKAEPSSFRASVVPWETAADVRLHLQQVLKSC
# Cardio protect: modulators protecting cardiomyocytes from myocardial damage; H9c2 cardiomyocytes, H2O2 injury protection, ATPLite, 2 h; protection from H2O2 cell death, % at 20 µM; hit rate 0.63% among 360,000;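 active = compounds giving at least 50% protection of heart cells from peroxide-induced death in the single-dose screen, raw or plate-pattern-corrected value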;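 also: 0% = DMSO wells with peroxide and 100% = DMSO wells without peroxide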
# PfG6PD inh: PfG6PD (Plasmodium falciparum) enzyme inhibition; hit rate 0.78% among 350,000; inhibition, % at 20 µM; PfGluPho enzyme, NADPH resazurin-diaphorase fluorescence; AID 504690;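 active = inhibition reaching at least a set limit at 20 µM in the primary screen, cut at about 59% in these data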;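 also: 0% = DMSO wells with substrate and 100% = DMSO wells lacking glucose-6-phosphate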
# An asterisk follows results filed as active; ? = inconclusive; / = no result given.
SMILES,M18AAP inhibitor,ALR inh,PHOSPHO1 inh,Cardio protect,PfG6PD inh
CC(C)(C)OC(=O)NC1CC2CCCC(C1)N2Cc1ccccc1 (configuration not stated),-4,/,45,-15,-7
CCCCN1C(=O)C(=O)N(CC(=O)N2N=C3/C(=C/c4ccco4)CCCC3C2c2ccco2)C1=O (configuration not stated),3,-1,62*,-10,-4
O=c1c2c(-c3cccs3)csc2[nH]c(=S)n1-c1ccccc1,6,90*,67*,14,-12
N#Cc1c(N)n(-c2ccccc2)c(=O)c2cc([N+](=O)[O-])ccc12,-17,17,-10,4,-2
c1ccc2sc(N3CCCCC3)nc2c1,/,/,/,-3,-23
CCOC(=O)CSc1nnc(C)c(=O)[nH]1,4,1,-20,-1,-17
CC(=O)c1sc2nc(C)cc(C)c2c1N,-9,/,-2,0,25
CC(C)n1c(SCC(=O)NCc2ccco2)nnc1C1CC1,28*,-13,38,0,-10
Cn1c(=O)c(Oc2cc(Cl)cc(Cl)c2)nc2ccccc21,2,98*,-6,-18,-11
CC(NC(=O)c1cccc(N(C)C)c1)c1ccc(-n2ccnc2)cc1 (configuration not stated),0,98*,-32,2,-13
Oc1[nH]c2ccccc2c1N=Nc1ccccc1Cl,/,/,/,-8,18
CCOc1cccc(Nc2cc3n(c(=O)n2)CCc2cc(OC)c(OC)cc2-3)c1,-1,10,51,60*,-18
Cc1cc(OCC(=O)Nc2sc3c(c2C#N)CC(C)(C)NC3(C)C)c(C(C)C)cc1Cl,8,-8,33,9,16
CCN(c1ccc(NC(=O)CSc2nnc3nc(C)cc(C)n23)cc1)C(C)C,16,99*,73*,-9,10
CC1CC(C)CN(C(=O)c2nn(C)c3c2CSc2ccccc2-3)C1 (configuration not stated),11,31,18,6,28
Nc1ccc(N=Nc2ccccc2O)c(N)c1,/,83*,/,-4,2
NNC(=O)/C=C/c1ccc(Cl)cc1Cl,-3,98*,42,-4,1
COc1ccc(C(C(=O)NC2CCCC2)N(C(=O)CNC(=O)c2ccco2)c2cccnc2)cc1 (configuration not stated),3,/,37,-3,-4
COc1cccc2[nH]c3c(=O)[nH]cnc3c12,4,-26,35,2,17
O=C(Nc1nnc(C2=COCCO2)o1)c1cccc(Br)c1,3,46,61*,12,-1
CN(C)c1ccc(/C=N/NC(=O)C(=O)N2CCCCCC2)cc1,10,99*,22,1,4
CC(C)c1ccc(C2OCC(C)([N+](=O)[O-])CO2)cc1 (configuration not stated),/,/,/,-4,2
COc1ccc(NCCC(O)c2ccc(Cl)cc2)cc1 (configuration not stated),-4,99*,33,1,17
Nc1ccc(S(=O)(=O)NC2=NCCCCC2)cc1,-9,-12,32,3,6
O=C1C=C(c2ccc3c(c2)oc2ccccc23)C[C@@H](c2ccc3c(c2)OCO3)C1,/,-2,/,0,-12
SMILES,M18AAP inhibitor,ALR inh,PHOSPHO1 inh,Cardio protect,PfG6PD inh
Cc1cccc(CSc2nn3c(=O)c(C)nnc3s2)c1,-8,99*,-1,5,4
Cc1ccc(C(=O)CSC2=NC(N)=C(C#N)C3(CCCCC3)C2C(N)=O)cc1 (configuration not stated),6,97*,-8,-12,47
CCC1C(=O)N=C(SCC(=O)Nc2ccc(Br)cn2)NC1=O (configuration not stated),13,99*,6,1,5
CC(=O)N1CCN(S(=O)(=O)c2cccc(C(=O)Nc3ccccc3N3CCCC3)c2)CC1,/,97*,/,1,0
Cc1ccccc1-n1c(-c2ccco2)n[nH]c1=S,30*,51,6,2,31
COc1cc(C2NC(=O)CCC2[N+](=O)[O-])cc(OC)c1OC (configuration not stated),6,-1,5,-1,-8
Cc1ccccc1-c1cc2nc(Nc3ccc(F)cc3)n(C)c(=O)c2s1,/,/,/,0,/
Cc1ccc(N2CCN(Cc3ccccc3)CC2=O)c(C)c1,-6,-3,/,0,-1
Cc1ccc(-c2nc(NCc3ccco3)n(C(=O)c3ccco3)n2)cc1,-6,/,-16,-7,7
C/C(=N\NC(=O)c1ccncc1)c1ccc(N(C)C)cc1,2,91*,12,-3,7
COc1ccc(CNC(=O)CSc2nc(SC)ns2)cc1,-6,-4,/,2,-3
O=C(Cc1cccs1)Nc1ccc(F)cc1,1,-2,8,-1,15
COC(=O)N1[C@H](C)C=C[C@]1(Cc1ccccc1)C(=O)NCCCNc1ncc(C(F)(F)F)cc1Cl,/,6,/,-3,11
Cc1nnc(SCc2cccc([N+](=O)[O-])c2)[nH]c1=O,8,99*,3,11,-11
Cc1ccc(C(=O)NCC(=O)OCC(=O)Nc2cc(S(=O)(=O)N3CCOCC3)ccc2Cl)s1,/,13,/,-3,8
O=C(N/N=C/c1ccccc1)C1CCCN1C(=O)c1cc([N+](=O)[O-])cc([N+](=O)[O-])c1 (configuration not stated),-4,-27,-7,2,12
O=c1c2c(-c3cccs3)csc2ncn1-c1ccccc1,-6,-1,-4,-6,-6
C=CCn1c(SCCN2CCOCC2)nc2c1c(=O)[nH]c(=O)n2C,12,/,33,-10,-4
Nc1ccc2oc(-c3cccs3)nc2c1,1,98*,2,-4,9
COc1ccccc1N1CCN(/N=C(\C)c2ccc(O)cc2)CC1,4,99*,40,-5,-25
O=C(CSc1nc2[nH]c(=O)cc(O)c2s1)Nc1ccc(Br)cc1,/,82*,/,9,-21
CCCCn1c(N)c(N(CC(C)C)C(=O)CCNC(=O)c2ccc([N+](=O)[O-])cc2)c(=O)[nH]c1=O,/,/,/,4,-16
C=C(C)C(=O)Nc1ccc(NC(C)C)cc1,5,99*,10,10,14
Cc1ccc(-c2nc(CSCC(=O)NCCN3CCN(Cc4ccccc4)CC3)c(C)o2)cc1,-7,99*,16,-14,7
Cc1ccc2[nH]cc(CCNC(=O)Nc3ccccc3)c2c1,2,98*,16,3,7
O=C(NC(=S)Nc1ncccn1)c1ccccc1Cl,-1,11,-9,-3,-4
CCc1nc2ccc(C(=O)NCc3ccc(OC)cc3)cn2c1N(CCC(C)C)CCN(C)C,/,/,/,6,/
CN1CCC(C)(C(=O)Nc2ccc3c(c2)OCCO3)C1 (configuration not stated),/,/,/,-3,/
CCOC(=O)C1(CCOc2ccccc2)CCN(Cc2ccc(OCC)c(CO)c2)CC1,-3,/,/,-9,-4
COc1cc(NC(=O)c2ccc3c(=O)n(Cc4ccco4)c(=S)[nH]c3c2)cc(OC)c1OC,1,0,76*,4,21

# Source: PubChem (several laboratories)
